# Measurements from PubChem BioAssay AID1159580 (chemical genetic matrix, 2015).
# Out of some 5,500 compounds screened, about 2,000 (36%) were called active. Not shown: some 18% with an inconclusive outcome. The list shows a part of the results. Unmarked numbers belong to inactive results. No stated cut-off is given here; in the data, active means normalized growth mostly below about 0.91 (no sharp cut-off); inconclusive means no clear call, values can overlap the other calls; inactive means mostly above about 0.92.
# Assay: chemical genetic growth profiling, strain panel (AID 1159580);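 further: tested at 20 µM; growth read once vehicle control cultures reached saturation at 30 °C; 1 = growth at the plate median or of vehicle wells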
# Conditions: growth OD
compound,measurement,setting,value
CN1CCC(=C2c3ccccc3Sc3ccccc32)CC1,normalized growth,"S. cerevisiae deletion strains, locus YJR075W, strain HOC1, stronger effect = lower value",0.935
same,normalized growth,"S. cerevisiae deletion strains, locus YKL009W, strain mrt4, stronger effect = lower value",0.982
same,normalized growth,"S. cerevisiae deletion strains, locus YKL068W, stronger effect = lower value",1
same,normalized growth,"S. cerevisiae deletion strains, locus YKL085W, strain MDH1 (second series), stronger effect = lower value",0.999
same,normalized growth,"S. cerevisiae deletion strains, locus YKL085W, strain MDH1, stronger effect = lower value",0.999
same,normalized growth,"S. cerevisiae deletion strains, locus YKL160W, strain elf1, stronger effect = lower value",1
same,normalized growth,"S. cerevisiae deletion strains, locus YKL190W, strain CNB1, stronger effect = lower value",1
same,normalized growth,"S. cerevisiae deletion strains, locus YKR001C, strain vps1, stronger effect = lower value",0.996
same,normalized growth,"S. cerevisiae deletion strains, locus YKR026C, strain gcn3, stronger effect = lower value",1.03
same,normalized growth,"S. cerevisiae deletion strains, locus YKR091W, strain srl3, stronger effect = lower value",1.03
same,normalized growth,"S. cerevisiae deletion strains, locus YLL001W, strain dnm1, stronger effect = lower value",1.03
same,normalized growth,"S. cerevisiae deletion strains, locus YLL026W, stronger effect = lower value",1.02
same,normalized growth,"S. cerevisiae deletion strains, locus YLL041C, strain sdh2, stronger effect = lower value",1.01
same,normalized growth,"S. cerevisiae deletion strains, locus YLR027C, strain aat2, stronger effect = lower value",1.02
same,normalized growth,"S. cerevisiae deletion strains, locus YLR039C, strain RIC1, stronger effect = lower value",1.34 [resistant] (active)
same,normalized growth,"S. cerevisiae deletion strains, locus YLR058C, strain SHM2, stronger effect = lower value",1
same,normalized growth,"S. cerevisiae deletion strains, locus YLR102C, strain apc9, stronger effect = lower value",1.01
same,normalized growth,"S. cerevisiae deletion strains, locus YLR113W, strain HOG1, stronger effect = lower value",0.979
same,normalized growth,"S. cerevisiae deletion strains, locus YLR221C, strain rsa3, stronger effect = lower value",1
same,normalized growth,"S. cerevisiae deletion strains, locus YLR258W, strain gsy2, stronger effect = lower value",1.04
same,normalized growth,"S. cerevisiae deletion strains, locus YLR262C, strain YPT6 (second series), stronger effect = lower value",1.13
same,normalized growth,"S. cerevisiae deletion strains, locus YLR262C, strain YPT6, stronger effect = lower value",1.44 [resistant] (active)
same,normalized growth,"S. cerevisiae deletion strains, locus YLR268W, strain sec22, stronger effect = lower value",1.06
same,normalized growth,"S. cerevisiae deletion strains, locus YLR320W, strain mms22, stronger effect = lower value",1.01
same,normalized growth,"S. cerevisiae deletion strains, locus YLR330W, strain CHS5, stronger effect = lower value",0.994
same,normalized growth,"S. cerevisiae deletion strains, locus YLR342W, strain FKS1 (second series), stronger effect = lower value",0.859
same,normalized growth,"S. cerevisiae deletion strains, locus YLR342W, strain FKS1, stronger effect = lower value",1.03
same,normalized growth,"S. cerevisiae deletion strains, locus YLR357W, strain rsc2, stronger effect = lower value",1.04
same,normalized growth,"S. cerevisiae deletion strains, locus YLR370C, strain arc18, stronger effect = lower value",1.02
same,normalized growth,"S. cerevisiae deletion strains, locus YLR371W, strain rom2, stronger effect = lower value",1.02
same,normalized growth,"S. cerevisiae deletion strains, locus YLR384C, strain iki3, stronger effect = lower value",1.02
same,normalized growth,"S. cerevisiae deletion strains, locus YLR418C, strain cdc73, stronger effect = lower value",0.874
same,normalized growth,"S. cerevisiae deletion strains, locus YML016C, strain PPZ1, stronger effect = lower value",0.998
same,normalized growth,"S. cerevisiae deletion strains, locus YML032C, strain rad52, stronger effect = lower value",1.01
same,normalized growth,"S. cerevisiae deletion strains, locus YML120C, strain ndi1, stronger effect = lower value",0.985
same,normalized growth,"S. cerevisiae deletion strains, locus YML124C, strain tub3, stronger effect = lower value",1.02
same,normalized growth,"S. cerevisiae deletion strains, locus YMR058W, strain fet3, stronger effect = lower value",1.01
same,normalized growth,"S. cerevisiae deletion strains, locus YMR078C, strain ctf18, stronger effect = lower value",1
same,normalized growth,"S. cerevisiae deletion strains, locus YMR125W, strain sto1, stronger effect = lower value",1.03
same,normalized growth,"S. cerevisiae deletion strains, locus YMR129W, stronger effect = lower value",1.01
same,normalized growth,"S. cerevisiae deletion strains, locus YMR205C, strain PFK2, stronger effect = lower value",1.06
same,normalized growth,"S. cerevisiae deletion strains, locus YMR223W, strain ubp8, stronger effect = lower value",0.962
same,normalized growth,"S. cerevisiae deletion strains, locus YMR231W, strain pep5, stronger effect = lower value",1.02
same,normalized growth,"S. cerevisiae deletion strains, locus YMR263W, strain SAP30, stronger effect = lower value",0.969
same,normalized growth,"S. cerevisiae deletion strains, locus YMR307W, strain GAS1, stronger effect = lower value",1.05
same,normalized growth,"S. cerevisiae deletion strains, locus YNL067W, strain RPL9B, stronger effect = lower value",0.997
same,normalized growth,"S. cerevisiae deletion strains, locus YNL071W, strain lat1, stronger effect = lower value",1.01
same,normalized growth,"S. cerevisiae deletion strains, locus YNL128W, strain TEP1, stronger effect = lower value",1.01
same,normalized growth,"S. cerevisiae deletion strains, locus YNL153C, strain GIM3, stronger effect = lower value",0.982
same,normalized growth,"S. cerevisiae deletion strains, locus YNL183C, strain NPR1, stronger effect = lower value",0.892
same,normalized growth,"S. cerevisiae deletion strains, locus YNL209W, strain ssb2, stronger effect = lower value",1
same,normalized growth,"S. cerevisiae deletion strains, locus YNL233W, strain BNI4, stronger effect = lower value",1
same,normalized growth,"S. cerevisiae deletion strains, locus YNL248C, strain rpa49, stronger effect = lower value",0.958
same,normalized growth,"S. cerevisiae deletion strains, locus YNL250W, strain rad50, stronger effect = lower value",1.01
same,normalized growth,"S. cerevisiae deletion strains, locus YNL271C, strain bni1, stronger effect = lower value",1.02
same,normalized growth,"S. cerevisiae deletion strains, locus YNL298W, strain CLA4, stronger effect = lower value",1
same,normalized growth,"S. cerevisiae deletion strains, locus YNL307C, strain MCK1, stronger effect = lower value",0.993
same,normalized growth,"S. cerevisiae deletion strains, locus YNL322C, strain KRE1 (second series), stronger effect = lower value",1.03
same,normalized growth,"S. cerevisiae deletion strains, locus YNL322C, strain KRE1, stronger effect = lower value",1.01
same,normalized growth,"S. cerevisiae deletion strains, locus YNR049C, strain mso1, stronger effect = lower value",1.02
same,normalized growth,"S. cerevisiae deletion strains, locus YNR052C, strain pop2, stronger effect = lower value",0.973
same,normalized growth,"S. cerevisiae deletion strains, locus YOL006C, strain TOP1, stronger effect = lower value",0.879
same,normalized growth,"S. cerevisiae deletion strains, locus YOL012C, strain htz1",0.875
same,normalized growth,"S. cerevisiae deletion strains, locus YOL147C, strain pex11, stronger effect = lower value",1.01
same,normalized growth,"S. cerevisiae deletion strains, locus YOR001W, strain rrp6, stronger effect = lower value",0.97
same,normalized growth,"S. cerevisiae deletion strains, locus YOR061W, strain CKA2, stronger effect = lower value",1.01
same,normalized growth,"S. cerevisiae deletion strains, locus YOR069W, strain VPS5, stronger effect = lower value",0.996
same,normalized growth,"S. cerevisiae deletion strains, locus YOR070C, strain gyp1, stronger effect = lower value",1.02
same,normalized growth,"S. cerevisiae deletion strains, locus YOR080W, strain dia2, stronger effect = lower value",1.03
same,normalized growth,"S. cerevisiae deletion strains, locus YOR083W, strain WHI5, stronger effect = lower value",0.96
same,normalized growth,"S. cerevisiae deletion strains, locus YOR106W, strain vam3, stronger effect = lower value",0.966
same,normalized growth,"S. cerevisiae deletion strains, locus YOR136W, strain idh2, stronger effect = lower value",1.04
same,normalized growth,"S. cerevisiae deletion strains, locus YOR144C, strain elg1, stronger effect = lower value",1.01
same,normalized growth,"S. cerevisiae deletion strains, locus YOR184W, strain ser1, stronger effect = lower value",1.03
same,normalized growth,"S. cerevisiae deletion strains, locus YOR231W, strain MKK1, stronger effect = lower value",0.99
same,normalized growth,"S. cerevisiae deletion strains, locus YOR265W, strain rbl2, stronger effect = lower value",1.02
same,normalized growth,"S. cerevisiae deletion strains, locus YOR270C, strain vph1, stronger effect = lower value",0.933
same,normalized growth,"S. cerevisiae deletion strains, locus YOR290C, strain snf2, stronger effect = lower value",0.973
same,normalized growth,"S. cerevisiae deletion strains, locus YOR316C, strain cot1, stronger effect = lower value",1.01
same,normalized growth,"S. cerevisiae deletion strains, locus YPL051W, strain arl3, stronger effect = lower value",0.974
same,normalized growth,"S. cerevisiae deletion strains, locus YPL055C, strain LGE1, stronger effect = lower value",0.958
same,normalized growth,"S. cerevisiae deletion strains, locus YPL078C, strain atp4, stronger effect = lower value",0.983
same,normalized growth,"S. cerevisiae deletion strains, locus YPL106C, strain sse1, stronger effect = lower value",1.09
same,normalized growth,"S. cerevisiae deletion strains, locus YPL240C, strain hsp82, stronger effect = lower value",1.02
same,normalized growth,"S. cerevisiae deletion strains, locus YPL241C, strain CIN2, stronger effect = lower value",1
same,normalized growth,"S. cerevisiae deletion strains, locus YPL256C, strain CLN2, stronger effect = lower value",0.995
same,normalized growth,"S. cerevisiae deletion strains, locus YPR119W, strain clb2, stronger effect = lower value",1.01
same,normalized growth,"S. cerevisiae deletion strains, locus YPR141C, strain kar3, stronger effect = lower value",1.01
same,normalized growth,"S. cerevisiae deletion strains, locus YPR163C, strain tif3, stronger effect = lower value",0.993
same,normalized growth,"S. cerevisiae deletion strains, locus YPR167C, strain met16, stronger effect = lower value",1.01
same,normalized growth,"S. cerevisiae deletion strains, strain wtn01, stronger effect = lower value",1.02
same,normalized growth,"S. cerevisiae strains, strain wild type, stronger effect = lower value",0.993
